Shown is part of a subset that was picked to be rich in hits.
CXXC DNA block: MLL CXXC-DNA interaction inhibition | Q03164 | MLL-CXXC / FITC-HOXA9 DNA fluorescence polarization | Potency, µM (highest dose often 115 µM), most hits filed as inhibitors | hit rate 0.037% among 290,000 | AID 2662; active means well fitted inhibition curve with a large enough effect in the polarisation, with a control signal flat, not every such curve was filed as active; inconclusive means small, poorly fitted or top-dose-only effect, or effect the other way, or a change in a side signal; inactive means no such curve, though single readings can be large or run the other way; the % refers to the polarisation
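Purified MLL-CXXC (added from a 7 uM solution) was preincubated 5 min at ambient with pinned compounds in 50 mM Tris-HCl pH 7.5, 50 mM NaCl, 1 mM DTT, 0.05% BSA. Fluorescein-labeled HOX-A9 DNA (50 nM solution) followed, 30 min, then polarization read.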
Menin MLL FP TR: inhibitors of human menin-MLL interaction, mutant MLL peptide | O00255 | Menin + Texas Red MLL mutant peptide, fluorescence polarization | Potency, µM (titrated, usually from 61.6 µM), most hits filed as inhibitors | hit rate 0.23% among 270,000 | AID 1768; active means well fitted inhibition curve with a large enough effect in the polarisation, with a control signal flat, not every such curve was filed as active; inconclusive means small, poorly fitted or top-dose-only effect, or effect the other way, or a change in a side signal; inactive means no such curve, though single readings can be large or run the other way; the % refers to the polarisation
ClpP mod: qHTS Assay for Activators of ClpP; ATP-dependent Clp protease proteolytic subunit (Bacillus subtilis (strain 168)), P80244; purified B. subtilis ClpP, FRET peptide cleavage, 20 min; Potency, µM (top dose mostly 57.5 µM); hit rate 1.9% among 340,000; AID 651965, 2013; active means well fitted falling curve with a large enough effect; inconclusive means small, poorly fitted or top-dose-only effect; inactive means no such curve, though single readings can be large or run the other way; further: the source files actives as falling curves though it sought activators and does not explain the sign; nearly all actives have a fitted effect of over 65% in size
Target sequence (P80244 whole entry, looked up): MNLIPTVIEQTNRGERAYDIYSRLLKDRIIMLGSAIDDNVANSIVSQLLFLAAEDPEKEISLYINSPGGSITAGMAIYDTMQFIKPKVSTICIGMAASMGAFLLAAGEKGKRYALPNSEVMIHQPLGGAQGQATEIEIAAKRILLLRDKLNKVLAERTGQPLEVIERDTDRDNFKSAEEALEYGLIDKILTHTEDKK
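Purified B. subtilis ClpP, 10 microg/mL final in Tris/HCl pH8 with KCl, BSA, glycerol and Tween-20, cleaved an Abz/nitrotyrosine-quenched decapeptide. Fluorescence (ex 320, em 430) was read at 0 and 20 min at room temperature. Delta was normalized to 5.8 microM ADEP and DMSO/no-enzyme controls.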
Menin-MLL FL inh: inhibitors of human menin-MLL interaction, wild-type MLL peptide. Fluorescence polarization, fluorescein-MLL peptide displacement from menin. FP activity change, % at 61.4 µM. 290,000 tested, under 10 active; active means well fitted curve in the direction sought with a large enough effect in the polarisation, not every such curve was filed as active; inconclusive means small, poorly fitted or top-dose-only effect, or effect the other way, or a change in a side signal; inactive means no such curve, though single readings can be large or run the other way; the % refers to the polarisation
p53 reactivator: mutant p53 re-activation in reporter cells | AID 504706 | H1299 p53-A138V BP100-luciferase reporter, luminescence, 24 h | hit rate 0.063% among 320,000 | Potency, µM (doses to about 92.2 µM), most hits filed as activators; active means well fitted activation curve with a large enough effect; inconclusive means small, poorly fitted or top-dose-only effect; inactive means no such curve, though single readings can be large or run the other way; further: nearly all actives have a fitted effect of over 45% in size
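H1299 (p53-null), stable ts p53-A138V + BP100-Luc; 1000 cells/well, Opti-MEM/10% FBS; cpd 4 pt, 1:5; 24 h, 37 deg C, 5% CO2; detection reagent 10 min RT; luminescence.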
Each line names hits and unclear results; the compound was inactive in the other large screens.

CCCCN1C(=N)C(CC)(CC)C(=O)NC1=O	none
C[C@@H]1O[C@@H](O[C@H]2CC[C@@H](O[C@H]3[C@H](O)C[C@H](c4ccc5c(c4O)C(=O)C4=C(C5=O)[C@@]5(O)C(=O)C[C@](C)(O[C@H]6CC[C@H](O[C@H]7C=CC(=O)[C@H](C)O7)[C@H](C)O6)C[C@@]5(O)C=C4)O[C@@H]3C)O[C@H]2C)C=CC1=O	Menin MLL FP TR inconclusive (no result: CXXC DNA block, ClpP mod, p53 reactivator)
C=CCc1c(C)nc(C)nc1N/N=C/c1ccc(N(C)C)cc1	ClpP mod 20µM
O=C(Nc1cccc(C(=O)Nc2cc(C(=O)Nc3ccc([S+](=O)([O-])[O-])c4cc([S+](=O)([O-])[O-])cc(SOOO)c34)ccc2F)c1)Nc1cccc(C(=O)Nc2cc(C(=O)Nc3ccc([S+](=O)([O-])[O-])c4cc([S+](=O)([O-])[O-])cc([S+](=O)([O-])[O-])c34)ccc2F)c1	none (no result: CXXC DNA block, ClpP mod, p53 reactivator)
CCOC(=O)N1CC(C)N(/[N+]([O-])=N/Oc2ccc([N+](=O)[O-])cc2[N+](=O)[O-])CC1C (stereo not drawn)	Menin MLL FP TR inconclusive (no result: CXXC DNA block, ClpP mod, p53 reactivator)
Cc1ccc(Cl)cc1N1CCN(C(=O)c2cn(CC(C)C)c(=O)c3c2c2ccccc2n3C)CC1	ClpP mod 13µM (no result: CXXC DNA block, Menin MLL FP TR, Menin-MLL FL inh, p53 reactivator)
COc1ccccc1CNCC(=O)Nc1cc(S(=O)(=O)N2CCCCC2)ccc1C	ClpP mod 8.9µM (no result: CXXC DNA block, Menin MLL FP TR, Menin-MLL FL inh)
CN(C)C(=O)Oc1ccc(-c2cn3cc(C(F)(F)F)ccc3n2)cc1	ClpP mod 10µM, p53 reactivator inconclusive
Cn1cc(C(=O)N2CCC3(CC2)OCCO3)c2c3ccccc3n(C)c2c1=O	ClpP mod 14µM
Cc1ccc(NC(=O)c2cn(CCC#N)nc2-c2ccc3c(c2)OCCO3)c([N+](=O)[O-])c1	ClpP mod 28µM
Nc1ccccc1C(=O)OCC(=O)Nc1ccc(Br)cc1F	ClpP mod 28µM
C[C@]12CC[C@@H](O)CC1CCC1C2CC[C@]2(C)C(=O)CC[C@@H]12 (stereo partly drawn)	Menin MLL FP TR inconclusive (no result: ClpP mod, p53 reactivator)
COc1cc2[nH]c(=O)n(-c3cccc(Cl)c3)c(=O)c2cc1OC	ClpP mod 28µM
CCCCCCOC(=O)c1ccccc1N	ClpP mod 22µM
CCC1OC2(C)C(O)C(/C=C/C=C/C=C/c3oc(=O)cc(OC)c3C)OC1(C)C2OC(C)=O (stereo not drawn)	none (no result: CXXC DNA block, ClpP mod, p53 reactivator)
CC(=O)c1c(O)n(-c2cccc(Cl)c2)c(=O)[nH]c1=O (tested in a mixture with another compound)	Menin-MLL FL inh inconclusive (no result: Menin MLL FP TR)
Cn1c(C(=O)N2CCC3(CC2)OCCO3)cc2c(=O)n(C)c3ccccc3c21	none
CC(=O)C1=C(O)[C@@H]2[C@@H]3c4c[nH]c5cccc(c45)C[C@@H]3C(C)(C)N2C1=O	none (no result: CXXC DNA block, ClpP mod, p53 reactivator)
CN(C)C(=O)Oc1ccc(-c2cn3cc(Cl)ccc3n2)cc1	ClpP mod inconclusive, p53 reactivator inconclusive
O=C(Nc1cc(C(F)(F)F)cc(C(F)(F)F)c1)c1cc(Cl)ccc1O	Menin MLL FP TR inconclusive (no result: CXXC DNA block, ClpP mod, p53 reactivator)
CC(C)Cn1cc(C(=O)N2CCC3(CC2)OCCO3)c2c3ccccc3n(C)c2c1=O	ClpP mod 16µM
O=C1/C(=C/c2ccc(N(CCCl)CCCl)cc2)Cc2ccccc21	none (no result: CXXC DNA block, Menin MLL FP TR, Menin-MLL FL inh, p53 reactivator)
Cc1ccc(N/N=C/C=C/c2ccco2)cc1	ClpP mod 13µM (no result: CXXC DNA block, Menin MLL FP TR, Menin-MLL FL inh, p53 reactivator)
Cn1c2ccccc2c2cnn(CC(=O)N3CCC4(CC3)OCCO4)c(=O)c21	p53 reactivator inconclusive (no result: ClpP mod)
Cc1cccc2c3c(ccc12)C1=C(C(=O)C3=O)[C@@H](C)CO1	Menin MLL FP TR inconclusive (no result: CXXC DNA block, ClpP mod, p53 reactivator)
COc1cc2[nH]c(=O)n(-c3ccccc3)c(=O)c2cc1OC	ClpP mod 25µM
CCC1(CC)C(=N)N(C)C(=O)NC1=O	ClpP mod 16µM
CCOC(=O)CCN(SN(C)C(=O)Oc1cccc2c1OC(C)(C)C2)C(C)C	none (no result: CXXC DNA block, ClpP mod, p53 reactivator)
Cn1c2ccccc2c2c(C(=O)N3CCC4(CC3)OCCO4)cn(C3CCCCC3)c(=O)c21	ClpP mod 18µM
CCn1cc(C(=O)N2CCOCC2)c2ccccc21	none
CCC1CN2CCc3cc(OC)c(OC)cc3C2CC1CC1NCCc2cc(OC)c(OC)cc21 (stereo not drawn)	Menin-MLL FL inh inconclusive (no result: CXXC DNA block, ClpP mod, p53 reactivator)
N#CCCn1cc(C(=O)Nc2ccc([N+](=O)[O-])cc2)c(-c2ccc3c(c2)OCCO3)n1	Menin MLL FP TR inconclusive
